Test results: PubChem BioAssay AID687022 (Broad Institute, 2013)
Out of some 1,000 compounds screened, about 360 (36%) were called active.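 How the source made its calls: active means Fitted curve of melting temperature shift crosses the 1.0 threshold at or below the sample's highest valid tested concentration; inconclusive means Flat fit with activity 30 to 70, or invalid fit; inactive means Opposite direction, flat within 30, or no crossing.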 Not all results are given here.

Target: Fibroblast growth factor 22 (Homo sapiens) (UniProt Q9HCT0)
Sequence (Q9HCT0 whole entry, looked up): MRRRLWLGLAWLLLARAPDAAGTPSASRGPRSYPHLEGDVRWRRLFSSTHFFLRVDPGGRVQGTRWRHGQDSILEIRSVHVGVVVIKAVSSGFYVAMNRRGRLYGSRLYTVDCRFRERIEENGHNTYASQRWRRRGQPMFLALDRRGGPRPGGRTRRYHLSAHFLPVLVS
Test: FGF22 ligand-induced thermal stabilization – biophysical, thermal shift, cherry-pick, FGF22 synaptogenesis inhibitor project, dose response (AID 687022); further: reference of the scale not given here
Details: recombinant FGF22 thermal shift, SYPRO orange melting; series mostly up to 38 µM

Question: Which Tm shift activity does the source give for CN(C)CC(=O)Nc1ccc2c(c1)[C@@H]1C[C@H](CC(=O)N(C)C)O[C@@H](CO)[C@@H]1O2 here?
Answer: inactive

Question: Which Tm shift activity does the source give for O=C1COc2ccc(S(=O)(=O)N3CCCC3)cc2N1 here?
Answer: inactive

Question: Which Tm shift activity does the source give for C[C@H]1CN([C@@H](C)CO)C(=O)c2cc(NS(=O)(=O)c3cn(C)cn3)ccc2O[C@H]1CN(C)Cc1ccccc1 here?
Answer: inactive

Question: For OC[C@H]1[C@@H](c2ccc(-c3cccnc3)cc2)[C@@H]2CN(Cc3ccccn3)CCCCN12, which Tm shift activity is on record?
Answer: inactive

Question: Which Tm shift activity does the source give for O=C(C[C@H]1CC[C@H]2[C@@H](COC[C@@H](O)CN2C(=O)C2CC2)O1)NCc1ccncc1 here?
Answer: inactive

Question: How did the Tm shift activity turn out when Cc1nn(C)cc1NC(=O)C[C@H]1CC[C@@H]2[C@@H](COc3ccc(NC(=O)NC(C)C)cc3C(=O)N2C)O1 was run?
Answer: inactive

Question: How did the Tm shift activity turn out when COc1cccc(NC(=O)N[C@H]2C=C[C@@H](CC(=O)N3CCN(C)CC3)O[C@H]2CO)c1 was run?
Answer: inactive

Question: For O=C1C=CCCN1S(=O)(=O)/C=C/c1ccccc1, which Tm shift activity is on record?
Answer: inactive

Question: With CCOc1ccc(C(=O)CCC(=O)Nc2ccc(C)cn2)cc1 as the compound, how does the Tm shift activity read?
Answer: inactive

Question: With CCC(CC)CN1CCC(CN2C(=O)C(=O)NC[C@@H]2CC(C)C)CC1 as the compound, how does the Tm shift activity read?
Answer: inactive

Question: Which Tm shift activity does the source give for O=C(C[C@H]1C[C@@H]2c3cc(NC(=O)NC4CCCC4)ccc3O[C@@H]2[C@H](CO)O1)NC1CCCC1 here?
Answer: inactive

Question: With Nc1nccc(-c2ccc(-n3cccc3)cc2)n1 as the compound, how does the Tm shift activity read?
Answer: inactive

Question: How did the Tm shift activity turn out when CO[C@H]1CN(C)C(=O)c2ccc(NS(=O)(=O)c3ccc(Cl)cc3)cc2OC[C@@H](C)N(C(=O)NC(C)C)C[C@H]1C was run?
Answer: inactive

Question: For COCCNC(=O)CCc1nnc2ccc(N3CCC(C)CC3)nn12, which Tm shift activity is on record?
Answer: inactive

Question: How did the Tm shift activity turn out when CC(C)(C)NC(=O)N1CCC(CO)(Cc2ccccc2Cl)CC1 was run?
Answer: inactive

Question: How did the Tm shift activity turn out when CC(=O)N1[C@H](CO)[C@H](c2ccccc2)[C@H]1CN(C(=O)c1cccc(F)c1)C(C)C was run?
Answer: inactive

Question: Which Tm shift activity does the source give for Cc1noc(C)c1S(=O)(=O)Nc1ccc2c(c1)CC(=O)N([C@@H](C)CO)C[C@@H](C)[C@@H](CN(C)Cc1ccc(Cl)c(Cl)c1)O2 here?
Answer: inactive

Question: How did the Tm shift activity turn out when CCCNC(=O)N1[C@@H]2CN(C(=O)c3ccccc3)c3ccccc3[C@@H]2[C@@H]1CO was run?
Answer: inactive

Question: For O=C(O)C1CSC(c2ccc3c(c2)OCO3)N1 (stereo not drawn), which Tm shift activity is on record?
Answer: inactive

Question: OC[C@@H]1[C@H](c2ccc(Br)cc2)[C@@H]2CN(Cc3cncnc3)CCCCN12 was tested. Which Tm shift activity did it give?
Answer: inactive

Question: CO[C@H]1CN(C)C(=O)c2cc(NC(=O)CC(F)(F)F)ccc2OC[C@@H](C)N(C(C)=O)C[C@H]1C was tested. Which Tm shift activity did it give?
Answer: inactive

Question: How did the Tm shift activity turn out when CNC[C@H]1Oc2ccc(NC(=O)Nc3ccc(OC)cc3)cc2C(=O)N([C@H](C)CO)C[C@@H]1C was run?
Answer: inactive

Question: Which Tm shift activity does the source give for CNC[C@@H]1Oc2c(NS(=O)(=O)c3ccc(OC)cc3)cccc2C(=O)N([C@@H](C)CO)C[C@@H]1C here?
Answer: inactive

Question: COc1ccc(S(=O)(=O)N(C)C[C@@H]2Oc3c(NC(=O)c4cc(C)nn4C)cccc3C(=O)N([C@H](C)CO)C[C@H]2C)cc1 was tested. Which Tm shift activity did it give?
Answer: inactive

Question: COc1ccc(S(=O)(=O)N/N=c2\oc3c(OC)cccc3cc2S(=O)(=O)c2ccc(C)cc2)cc1OC was tested. Which Tm shift activity did it give?
Answer: inactive

Question: For O=C(N[C@H]1CC[C@@H](CCNS(=O)(=O)c2ccc(F)cc2)O[C@H]1CO)C1CCCC1, which Tm shift activity is on record?
Answer: inactive

Question: CN1C(=O)c2cc(NC(=O)Cc3ccccc3)ccc2OC[C@@H]2O[C@H](CC(=O)O)CC[C@H]21 was tested. Which Tm shift activity did it give?
Answer: inactive

Question: Which Tm shift activity does the source give for CO[C@@H]1CN(C)C(=O)c2cc(NC(=O)NC(C)C)ccc2OC[C@@H](C)N(C)C[C@@H]1C here?
Answer: inactive
